Common to all, as to test: PBM binding z-score (relative to random genomic background probes); higher = stronger binding; sequences stand for … in GC…GCGATTGACAGCGTAGAATGAAGG
The test system of assay [1] is RARb homodimer (NR concentration 270 nM). Summed up:
(§1)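 Scanned fluorescence from custom Agilent 4×180K protein-binding microarrays was regression-normalized. Binding z-scores use random background probes as reference. Ligand-free nuclear receptor dimers were incubated on the arrays for 1 h and detected with antibodies against each partner (one per run).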

Assay [2] deals with RARg:RXRa (NR concentration 270 nM, RXRa partner concentration 90 nM). The gist of the method: as §1
The subject of assay [3] is RARg homodimer (NR concentration 270 nM). Summed up: as §1
The test system of assay [4] is RXRa DBDmut IVT, anti-RXR (DBD mutation: RXRa K156A/R161A, NR concentration 90 nM). The gist of the method:
as §1

In assay [5] the test system is RXRa homodimer (NR concentration 180 nM). Summed up:
as §1

Assay [6] deals with THRa:RXRa (NR concentration 90 nM, RXRa partner concentration 90 nM). The gist of the method:
as §1

Assay [7] deals with THRa homodimer (NR concentration 90 nM). The gist of the method:
as §1

The subject of assay [8] is VDR homodimer (NR concentration 270 nM). The gist of the method:
as §1

Consider TATCGGAGGACACGAAAGGTCAGAGCTCGACATC, for which the PBM binding z-score was found to be 5.03 in assay [1]; 4.79 in assay [2]; 5.31 in assay [3]; 0.361 in assay [4]; 4.07 in assay [5]; 3.95 in assay [6]. Moreover, the PBM binding z-score in assay [7] stood at 1.59; in assay [8], 1.67.

Take ATATGTAGGTTAAGGGTCATTCGGGTTGGTTCGC: the PBM binding z-score in assay [1] was determined as 3.7; in assay [2] it was 4.87; in assay [3], 3.3; in assay [4], 2.32; in assay [5], 6.11; in assay [6], 3.39. Also, the PBM binding z-score in assay [7] is 1.95; in assay [8], 5.4.

Turning to ACTATTAGTTGACTTAGGGCAACCGCTACGACGC, the PBM binding z-score in assay [1] came to 0.908; in assay [2], 0.58; in assay [3] it was 0.586; in assay [4], 0.636; in assay [5] it was 0.331; in assay [6] it was 1.39. Besides, the PBM binding z-score in assay [7] is 0.625; in assay [8] it was 0.173.

For the sequence CAAGCTAGGTCACAGAGGTCAAAGTCCGTGCGTA, the PBM binding z-score came out at 5.82 in assay [1]; 7.64 in assay [2]; 8.36 in assay [3]; 3.42 in assay [4]; 8.42 in assay [5]; 4.64 in assay [6]. The PBM binding z-score came out at 2.65 in assay [7] and 7.28 in assay [8].

On to ATAATGAGGTTATTAAGATCAGGGAATTGCGGTC, for which the PBM binding z-score was 0.912 in assay [1]; 1.39 in assay [2]; 1.21 in assay [3]; 2.09 in assay [4]; 1.88 in assay [5]; 2.3 in assay [6]. In addition, the PBM binding z-score in assay [7] turned out to be 0.964; in assay [8], 1.8.

With ACTTACGGGTCAACGAGGATATAGCACGCGTATA, the PBM binding z-score in assay [1] is 2.74; in assay [2], 5.35; in assay [3], 4.72; in assay [4], 2.12; in assay [5], 5.48; in assay [6] it was 3.55. The figures for the PBM binding z-score in assay [7] and in assay [8] were 0.687 and 2.15, respectively.

On to CCGAGTAGGTTAGGGGGCATTCAGGCAACGGTGA, for which the PBM binding z-score came out at 2.12 in assay [1]; 2.21 in assay [2]; 1.79 in assay [3]; 1.54 in assay [4]; 2.03 in assay [5]; 2.4 in assay [6]. The results for the PBM binding z-score in assay [7] and in assay [8] were 1.37 and 2.8, respectively.

The record behind these values is the supplement of paper PMC6555819.
